In PubChem BioAssay AID1159580 (chemical genetic matrix, 2015):
Values joined by “and” are separate entries in the source; they are usually repeats but may differ in a detail not shown here. Equal entries are not always repeated. Among all 5,500 compounds or so, about 2,000 (36%) were called active. About 18% were inconclusive and are not listed. Rule as the data show it: active = normalized growth mostly below about 0.91 (no sharp cut-off); inconclusive = no clear call, values can overlap the other calls; inactive = mostly above about 0.92. The list shows a part of the results.

Assay: chemical genetic growth profiling, strain panel (AID 1159580);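 also: tested at 20 µM; growth read once vehicle control cultures reached saturation at 30 °C; 1 = growth at the plate median or of vehicle wells; lower values mean less growth of the strain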
Conditions: S. cerevisiae deletion strains, growth OD

Measured: normalized growth

OC[C@H]1O[C@@H](O[C@H]2[C@H](O)[C@@H](O)[C@@H](O)O[C@@H]2CO)[C@H](O)[C@@H](O)[C@@H]1O
inactive: locus YAL013W, strain DEP1, active compounds read low 1.02 | locus YAL021C, strain ccr4, active compounds read low 1.01 | locus YAL026C, strain drs2, active compounds read low 1.01 | locus YAL030W, strain snc1, active compounds read low 1 | locus YBL061C, strain skt5, active compounds read low 1 | locus YBR009C, strain hhf1, active compounds read low 1.06 | locus YBR021W, strain FUR4, active compounds read low 1.04 | locus YBR023C, strain chs3, active compounds read low 1.01 | locus YBR171W, strain sec66, active compounds read low 0.996 | locus YBR229C, strain ROT2, active compounds read low 1 | locus YBR231C, strain swc5, active compounds read low 1 | locus YBR279W, strain paf1, active compounds read low 0.993 | locus YCL011C, strain gbp2, active compounds read low 1.02 | locus YCL016C, strain dcc1, active compounds read low 1.01 | locus YCL029C, strain bik1, active compounds read low 1.01 | locus YCL061C, strain MRC1, active compounds read low 1 | locus YCL069W, strain vba3, active compounds read low 1.01 | locus YCR088W, strain abp1, active compounds read low 0.997 | locus YDL005C, strain med2, active compounds read low 0.986 | locus YDL035C, strain GPR1, active compounds read low 1.04 | locus YDL040C, strain nat1, active compounds read low 0.994 | locus YDL074C, strain BRE1, active compounds read low 1.09 | locus YDL101C, strain DUN1, active compounds read low 1.01 | locus YDL134C, strain PPH21, active compounds read low 1.01 | locus YDL185W, strain tfp1, active compounds read low 1.02 | locus YDL192W, strain arf1, active compounds read low 1.03 | locus YDR001C, strain nth1, active compounds read low 0.999 | locus YDR069C, strain doa4, active compounds read low 0.981 | locus YDR101C, strain arx1, active compounds read low 1.02 | locus YDR137W, strain rgp1, active compounds read low 1.01 | locus YDR159W, strain sac3, active compounds read low 0.972 | locus YDR162C, strain NBP2, active compounds read low 1.02 | locus YDR195W, strain ref2 0.958 | locus YDR297W, strain sur2, active compounds read low 1 | locus YDR318W, strain mcm21, active compounds read low 0.994 | locus YDR334W, strain swr1, active compounds read low 0.996 | locus YDR335W, strain msn5, active compounds read low 1.01 | locus YDR388W, active compounds read low 1.02 | locus YDR392W, strain spt3, active compounds read low 0.957 | locus YDR502C, strain sam2, active compounds read low 0.992 | locus YEL003W, strain gim4, active compounds read low 1.02 | locus YEL037C, strain rad23, active compounds read low 1.01 | locus YEL061C, strain CIN8 (second series), active compounds read low 0.999 | locus YEL061C, strain CIN8, active compounds read low 1.01 | locus YER015W, strain faa2, active compounds read low 0.995 | locus YER016W, strain bim1, active compounds read low 1 | locus YER110C, active compounds read low 1.02 | locus YER111C, strain swi4, active compounds read low 1 | locus YER155C, strain BEM2 (second series), active compounds read low 0.987 | locus YER155C, strain BEM2, active compounds read low 1.02 | locus YER167W, strain BCK2, active compounds read low 1.01 | locus YFR010W, strain ubp6, active compounds read low 0.99 | locus YGL078C, strain dbp3, active compounds read low 1.03 | locus YGL086W, strain mad1, active compounds read low 1.04 | locus YGL167C, strain pmr1, active compounds read low 0.999 | locus YGL173C, strain kem1, active compounds read low 1 | locus YGL227W, strain vid30, active compounds read low 1 | locus YGL240W, strain doc1, active compounds read low 1.03 | locus YGL248W, strain PDE1, active compounds read low 1.01 | locus YGL253W, strain hxk2, active compounds read low 1.03 | locus YGR078C, strain PAC10, active compounds read low 1.03 | locus YGR135W, strain pre9, active compounds read low 1.02 | locus YGR252W, strain gcn5, active compounds read low 1 | locus YHR013C, strain ard1, active compounds read low 0.997 | locus YHR027C, strain rpn1, active compounds read low 1.02 | locus YHR030C, strain SLT2, active compounds read low 1.01 and 0.972 | locus YHR079C, strain IRE1 (second series), active compounds read low 1.01 | locus YHR079C, strain IRE1, active compounds read low 0.96 | locus YHR094C, strain hxt1, active compounds read low 1.05 | locus YHR129C, strain ARP1, active compounds read low 1.02 | locus YHR142W, strain chs7, active compounds read low 1.02 | locus YHR200W, strain rpn10, active compounds read low 1.02 | locus YIL066C, strain RNR3, active compounds read low 1.02 | locus YIL073C, strain SPO22, active compounds read low 1.12 | locus YIL125W, strain kgd1, active compounds read low 1.01 | locus YIR030C, strain dcg1, active compounds read low 1.01 | locus YJL092W, strain hpr5, active compounds read low 1.02 | locus YJL095W, strain BCK1 (second series), active compounds read low 0.995 | locus YJL095W, strain BCK1, active compounds read low 1.02 and 1.06 | locus YJL115W, strain asf1, active compounds read low 0.99 | locus YJL129C, strain trk1, active compounds read low 0.987 | locus YJL134W, strain LCB3, active compounds read low 1 | locus YJL154C, strain vps35, active compounds read low 0.991 | locus YJL164C, strain tpk1, active compounds read low 1.02 | locus YJL166W, strain qcr8, active compounds read low 1.03 | locus YJL168C, strain set2, active compounds read low 1.03 | locus YJL187C, strain SWE1 (second series), active compounds read low 1.02 | locus YJL187C, strain SWE1, active compounds read low 1 | locus YJR043C, strain POL32, active compounds read low 1.02 | locus YJR066W, strain TOR1, active compounds read low 0.921
